Screens as filed in PubChem.
TSHR antag: antagonists of human thyroid stimulating hormone receptor | P16473 | TSHR-expressing cells, TSH-stimulated cAMP HTRF, 2 h; stronger effect = lower value | activity change, negative = inhibition, % at 11.5 µM | 0.2% of 330,000 active;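 active = activity change below a set negative limit, meaning inhibition stronger than a set level, cut at about -70% in these data; inconclusive = activity change between two set negative limits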; also: % is scaled to controls: 0 for no effect and ±100 for the full control effect
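Antagonism was scored as loss of TSH-driven cAMP in TSHR cells, stimulated with 4nM TSH (EC80) for 2 hours at 37 deg C and detected by homogeneous HTRF competition immunoassay.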
RXFP1 antag: RXFP1 (human) relaxin receptor antagonism; AID 1259400; HEK293-RXFP1, relaxin-stimulated cAMP HTRF, 30 min; stronger effect = lower value; Q9HBX9; activity change, negative = inhibition, % at 57.5 µM; 0.59% of 350,000 active;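 active = activity change of -60% or lower, but not beyond a set lower limit; inconclusive = change between -60% and -40%, or beyond the set limit; inactive = change above -40%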; also: % is scaled to controls: 0 for no effect and ±100 for the full control effect
Target sequence (Q9HBX9 whole entry, looked up): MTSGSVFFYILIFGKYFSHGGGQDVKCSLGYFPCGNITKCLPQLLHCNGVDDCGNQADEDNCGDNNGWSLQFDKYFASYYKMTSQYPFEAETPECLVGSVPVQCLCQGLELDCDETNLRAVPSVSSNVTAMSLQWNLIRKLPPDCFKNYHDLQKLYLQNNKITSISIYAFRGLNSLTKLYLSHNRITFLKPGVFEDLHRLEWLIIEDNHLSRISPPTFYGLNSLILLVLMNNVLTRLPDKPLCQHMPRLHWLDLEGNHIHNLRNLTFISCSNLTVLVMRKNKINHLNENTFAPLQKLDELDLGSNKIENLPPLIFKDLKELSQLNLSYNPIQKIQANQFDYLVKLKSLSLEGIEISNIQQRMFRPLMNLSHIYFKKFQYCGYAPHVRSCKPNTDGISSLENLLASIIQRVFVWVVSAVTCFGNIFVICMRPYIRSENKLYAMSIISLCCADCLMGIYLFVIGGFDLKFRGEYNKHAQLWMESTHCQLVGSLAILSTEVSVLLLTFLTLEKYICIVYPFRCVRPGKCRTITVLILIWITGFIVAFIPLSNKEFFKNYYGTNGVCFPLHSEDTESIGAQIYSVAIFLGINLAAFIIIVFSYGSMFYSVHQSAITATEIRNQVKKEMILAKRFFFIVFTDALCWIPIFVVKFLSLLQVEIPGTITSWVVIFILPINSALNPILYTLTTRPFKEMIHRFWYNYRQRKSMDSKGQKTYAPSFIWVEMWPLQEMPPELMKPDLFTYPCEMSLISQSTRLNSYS
RXFP1 agonist: activates the human relaxin receptor RXFP1; Q9HBX9; HEK293T-RXFP1 cAMP TR-FRET, 30 min; response scale: percent of porcine relaxin response, buffer zero; Potency, µM (series often up to 57.5 µM), inactives show at the top dose activation, actives largely listed as activators; 0.3% of 370,000 active; active = well fitted activation curve with a large enough effect; inconclusive = small, poorly fitted or top-dose-only effect; also: potency is read from the fitted curve at half-maximal effect; % is scaled to controls: 0 for no effect and ±100 for the full control effect; nearly all actives have a fitted effect of over 60% in size
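HEK293 cells stably expressing RXFP1, treated 30 min at 37C with compounds plus PDE4 inhibitor Ro 20174; cAMP measured by HTRF TR-FRET. Normalized to buffer and 29 nM porcine relaxin; EC50 by Hill fit.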
gsp antag: antagonizes gsp, the McCune-Albright syndrome mutation. gsp-mutant cells, cAMP HTRF, 30 min. 0.4% of 340,000 active. Potency, µM (doses to about 76.9 µM), for inactives: at the highest dose activity change, negative = inhibition, usual class: inhibitors. AID 624288; calls by dose curve; cell line not stated here;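 also: intracellular cAMP measured with PDE inhibitor Ro 20-1724 present during compound exposure; potency is read from the fitted curve at half-maximal effect; % is scaled to controls: 0 for no effect and ±100 for the full control effect; nearly all actives have a fitted effect of over 65% in size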
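Measurement of cellular cAMP by homogeneous time-resolved fluorescence following a 30 min compound exposure at 37C. The PDE inhibitor […] was present throughout; the assay buffer was DPBS with 0.05% BSA and 0.005% Tween 20.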
gsp agonist: gsp mutant agonism. Potency, µM (titrated, usually from 76.9 µM), for inactives: top-dose activation (cAMP increase), most hits filed as activators. gsp mutant cells, cAMP HTRF, 30 min. 0.13% of 340,000 active; active = well fitted activation curve with a large enough effect; inconclusive = small, poorly fitted or top-dose-only effect, or another doubt; inactive = no such curve, though single readings can be large or run the other way; cell line not stated here;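 also: phosphodiesterase inhibitor Ro 20-1724 added with compounds to block cAMP breakdown; potency is read from the fitted curve at half-maximal effect; nearly all actives have a fitted effect of over 60% in size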
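Cells stably selected in G418 were plated at 2000/well, grown 16-24 hr, then given compounds in DMSO with the PDE inhibitor […] (300 uM solution added) for 30 min at 37C; cAMP was read by HTRF.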
Starred values were filed as active, the others as inactive; ! = not active in a repeat; [ ] = remark or other dose. Sampled rows, rich in hits. Any-hit rate of the full collection: about 1%.

CNC(=O)NC(=O)CSc1nc(-c2cccs2)c(C#N)c(=O)[nH]1 was read as TSHR antag 96, RXFP1 antag 43, RXFP1 agonist 14µM*, gsp antag 0% and gsp agonist inconclusive.
Screening COc1ccc(OC)c(CN2CCCCCC2)c1 returned TSHR antag 23, RXFP1 antag -119*, RXFP1 agonist 0%, gsp antag -3% and gsp agonist -51%.
`COc1ccc2c(c1)c(CC(=O)OC/C=C(\C)CC/C=C(\C)CCC=C(C)C)c(C)n2C(=O)c1ccc(Cl)cc1` gave RXFP1 antag 9.
Screening COCCCNC(=O)c1cc2c(=O)n3cccc(C)c3nc2n(C(C)C)c1=N returned TSHR antag -5, RXFP1 antag 4, RXFP1 agonist 15%, gsp antag 1% and gsp agonist 22µM*.
Screening Cc1ccc(OCc2nnc(NC(=O)c3cccnc3)s2)cc1 returned TSHR antag -42, RXFP1 antag -2, RXFP1 agonist 0%, gsp antag 7.9µM* and gsp agonist -1%.
`Cc1ccccc1Nc1c(-c2ccsc2)nc2c(C)cccn12` gave RXFP1 antag -20 and RXFP1 agonist 9%.
`CN(C)c1ccc(/C=N/n2c(-c3ccccc3Br)n[nH]c2=S)cc1` gave TSHR antag -7, RXFP1 antag -94*, RXFP1 agonist 2%, gsp antag inconclusive and gsp agonist 5%.
For O=C(CNC(=O)c1ccccc1Br)N/N=C/c1ccccc1O the results were TSHR antag -3, RXFP1 antag 8, RXFP1 agonist 0%, gsp antag -20% and gsp agonist -17%[15.4 µM].
`O=C(Nc1ccc(N2CCN(c3ncccc3C(F)(F)F)CC2)nc1)c1cccs1` gave TSHR antag -38, RXFP1 antag -69*, RXFP1 agonist 3%, gsp antag 50µM* and gsp agonist 3%[15.4 µM].
`O=C(Nc1cccc(C(=O)OCc2cc(=O)n3c4c(sc3n2)CCCC4)c1)c1ccc(Cl)cc1` gave RXFP1 antag inconclusive and RXFP1 agonist 1%.
`O=c1c2c(-c3ccc([N+](=O)[O-])cc3)csc2nc2n1CCC2` gave TSHR antag 15, RXFP1 antag 11, RXFP1 agonist inconclusive, gsp antag 10% and gsp agonist 22µM*.
Screening CSc1cc(-c2ccc(Cl)cc2)n(Cc2ccccc2)c(=O)c1C#N returned TSHR antag 25, RXFP1 antag 2, RXFP1 agonist 22µM*, gsp antag 3% and gsp agonist -49%.
Screening O=C(NC(Cc1c[nH]c2ccccc12)C(=O)Nc1ccc(OC(F)(F)F)cc1)c1cccs1 (stereo not drawn) returned TSHR antag -13, RXFP1 antag -71*, RXFP1 agonist 0%, gsp antag 4% and gsp agonist 0%[15.4 µM].
For COc1ccc(N=C2O/C(=C/c3sc(=S)n(CC4CCCO4)c3O)N=C2C#N)cc1 (stereo not drawn) the results were TSHR antag -25, RXFP1 antag -88*, RXFP1 agonist -1%, gsp antag 35µM* and gsp agonist 13%.
Screening COc1ccc2c(C)cc(=S)[nH]c2c1 returned TSHR antag 4, RXFP1 antag 28, RXFP1 agonist 20µM*, gsp antag 9% and gsp agonist 40%[15.4 µM].
`CCCn1c(/C=C/c2ccccc2)nc2ccccc21` gave TSHR antag 6, RXFP1 antag -86*!, RXFP1 agonist 11%, gsp antag inconclusive and gsp agonist 0%.
CCOC(=O)c1c(C)[nH]c(-c2csc(C)n2)c1C was read as TSHR antag -7, RXFP1 antag -67*, RXFP1 agonist 2%, gsp antag -6% and gsp agonist 2%[15.4 µM].
For O=C(Nc1ccc2snnc2c1)Nc1cccc2ccccc12 the results were TSHR antag -24, RXFP1 antag -4, RXFP1 agonist 0%, gsp antag 50µM* and gsp agonist 14%.
Screening CCCN1C(=O)/C(=C/c2c(NCCCOCC)nc3c(C)cccn3c2=O)SC1=S returned TSHR antag 48, RXFP1 antag 5, RXFP1 agonist 1%, gsp antag 3% and gsp agonist -2%.
CS(=O)(=O)c1nc(-c2ccccc2)cc(C(F)(F)F)n1 was read as TSHR antag -47, RXFP1 antag -106*, RXFP1 agonist 1%, gsp antag 18% and gsp agonist 0%[15.4 µM].
For Cc1ccc2c(c1)-c1c(cnc3cc(-c4ccc(Cl)cc4)nn13)CO2 the results were RXFP1 agonist 5%.
For CCOC(=O)c1ccc(NC(=S)N2CCSC2c2c(F)cc(F)cc2F)cc1 (stereo not drawn) the results were TSHR antag 46, RXFP1 antag -19, RXFP1 agonist -1%, gsp antag -15% and gsp agonist 17%.
For Cc1cc(N2C(=O)C(O)=C(C(=O)c3ccc(C)o3)C2c2ccc([N+](=O)[O-])cc2)no1 (stereo not drawn) the results were TSHR antag -11, RXFP1 antag -12, RXFP1 agonist 1%, gsp antag -15% and gsp agonist 16%.
C=CCSc1nnc(NC(=O)c2nc(SCC)ncc2Cl)s1 was read as TSHR antag 0, RXFP1 antag 7, RXFP1 agonist 0%, gsp antag inconclusive and gsp agonist -4%.
`Cc1ccc(CC(=O)N(Cc2nc(-c3ccc(C)cc3)no2)C(C)C)cc1` gave RXFP1 agonist 4%.
`CCCCN1C(=O)c2[nH]nc(-c3ccccc3O)c2C1c1ccc(OCc2ccccc2)c(OC)c1` (stereo not drawn) gave RXFP1 antag inconclusive and RXFP1 agonist 4%.
`CCn1c(C(=O)NCCc2ccc(S(N)(=O)=O)cc2)cc2sc(Cl)cc21` gave RXFP1 antag -11 and RXFP1 agonist 5%.
For O=C(CSc1nnc(-c2ccc(Cl)cc2)o1)Nc1ccc(F)cc1 the results were RXFP1 antag -4 and RXFP1 agonist 3%.
Screening COc1ccc(NC(=O)c2sc3nc(N4CCOCC4)c4c(c3c2N)CCCC4)cc1 returned RXFP1 antag 4 and gsp agonist -10%.
`COC(=O)c1cc2c(=O)c3ccccc3oc2nc1/C=C/N(C)C` gave TSHR antag 18, RXFP1 antag -18, RXFP1 agonist 4%, gsp antag 35µM* and gsp agonist -7%[15.4 µM].
For N#Cc1c2n(c3c(N)ncnc13)CCCCC2 the results were TSHR antag -4, RXFP1 antag 4, RXFP1 agonist 18µM*, gsp antag 12% and gsp agonist 46%[15.4 µM].
`COc1cc(CN2CCc3nc(N4CCN(c5ccccn5)CC4)ncc3C2)cc(OC)c1OC` gave RXFP1 antag -79* and RXFP1 agonist 5%.
